# Source: PubChem BioAssay (EPA / NIEHS)
# Several values for one entry are separate records, joined by “and”; a condition that tells them apart may be missing. Equal entries are not always repeated. Inconclusive results are not listed. Activity calls are given as the source filed them. Rule for the calls, unless noted: active = hit-call score of the fitted dose curve at least 0.9, where 1 is the maximum; inactive = score below 0.9.
# Experiments:
# [1] = molecular target: human Vitamin D Receptor (VDR), VDR (gene 7421) (UniProt P11473); experiment: ATG_VDR_TRANS: Attagene TRANS-FACTORIAL HepG2 Assay for human Vitamin D Receptor (VDR) (AID 2283022; active = hit-call score of the fitted dose curve at least 0.9, where 1 is the maximum)
# Summary of the method: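 Transactivation by an exogenous VDR-Gal4 chimera in transiently transfected HepG2 cells was measured as reporter transcript level 24 hours after chemical treatment. RT-PCR products were analysed by capillary electrophoresis and fitted in the positive direction relative to DMSO.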
# [2] = BSK_3C_SRB: Viability Assessment in the BioMAP Diversity Plus: 3C Assay (AID 2283023); settings: primary human endothelial cells (HUVEC);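 note: fitted both ways against DMSO so a hit may be signal rise or drop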
# Summary of the method: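 Cytotoxicity readout in parallel HUVEC 3C cultures: after 24 h compound exposure, cells fixed with 10% TCA, stained with 0.1% SRB and read at 560 nm. Gain or loss relative to DMSO fitted.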
# [3] = read-out: Matrix Metallopeptidase 1 (MMP1), MMP1 (gene 4312); experiment: BSK_BE3C_MMP1: BioMAP Diversity Plus: BE3C Assay for Matrix Metallopeptidase 1 (MMP1) Biomarker Activity (AID 2283024); settings: primary human bronchial epithelial cells; actives raise or lower the signal
# Summary of the method: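 In this multiplexed primary-cell system, human bronchial epithelium received chemicals for 24 h before an ELISA for MMP1. Values reflect bidirectional fits normalised to the DMSO baseline.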
# [4] = read-out: Pselectin, SELP (gene 6403); experiment: BSK_4H_Pselectin: BioMAP Diversity Plus: 4H Assay for Pselectin Biomarker Activity (AID 2283026); settings: primary human endothelial cells (HUVEC); actives raise or lower the signal
# Summary of the method: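 Bidirectional fits against DMSO gave the endpoint. Cells: primary human umbilical vein endothelium, chemical-treated for 24 h before ELISA detection of P-selectin.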
# [5] = BSK_4H_SRB: Viability Assessment in the BioMAP Diversity Plus: 4H Assay (AID 2283027); settings: primary human endothelial cells (HUVEC);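 note: cells exposed to compound for 24 h before staining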;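 for AC50: curves fitted both ways versus DMSO so AC50 may be loss or gain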
# Summary of the method: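 Cytotoxicity read-out in primary human endothelial cells: after 24 h compound exposure, cells were TCA-fixed (10%), stained with 0.1% SRB and absorbance taken at 560 nm. Values fitted in both directions relative to DMSO.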
# [6] = BSK_BE3C_SRB: Viability Assessment in the BioMAP Diversity Plus: BE3C Assay (AID 2283028); settings: primary human bronchial epithelial cells;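 note: measured 24 h after chemical dosing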;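 for AC50: fitted both ways so AC50 may mark signal gain or loss versus DMSO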
# Summary of the method: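 Cytotoxicity read-out: SRB (0.1%) staining of TCA-fixed (10%) human lung bronchial epithelial cells, absorbance 560 nm, 24 h post-dosing. Curves fitted both directions relative to DMSO.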
# [7] = read-out: Thrombomodulin, THBD (gene 7056); experiment: BSK_3C_Thrombomodulin: BioMAP Diversity Plus: 3C Assay for Thrombomodulin Biomarker Activity (AID 2283029); settings: primary human endothelial cells (HUVEC); actives raise or lower the signal
# Summary of the method: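 In a multiplexed primary-cell system, human umbilical vein endothelium received chemical and was assayed 24 h later for thrombomodulin by ELISA. Parallel cultures were SRB-stained (0.1% SRB after 10% TCA fixation, read at 560 nm) to flag cytotoxicity.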
# [8] = read-out: Urokinase-type plasminogen activator receptor (uPAR), PLAUR (gene 5329); experiment: BSK_4H_uPAR: BioMAP Diversity Plus: 4H Assay for Urokinase-type plasminogen activator receptor (uPAR) Biomarker Activity (AID 2283030); settings: primary human endothelial cells (HUVEC); actives raise or lower the signal
# Summary of the method: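 uPAR level read by ELISA on HUVEC cultures (BioMAP 4H) 24 h post-dosing, analyzed for gain or loss relative to DMSO. Parallel SRB staining assessed overt cytotoxicity.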
# [9] = read-out: Vascular endothelial growth factor receptor 2 (Homo sapiens) (UniProt P35968); experiment: BSK_4H_VEGFRII: BioMAP Diversity Plus: 4H Assay for Vascular endothelial growth factor receptor 2 (VEGFR2) Biomarker Activity (AID 2283031); settings: primary human endothelial cells (HUVEC); actives raise or lower the signal;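 for AC50: cell-surface VEGFR2 protein level quantified by ELISA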
# Summary of the method: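 Measured by ELISA after 24 h of compound treatment: VEGFR2 on primary human umbilical vein endothelial cells, fitted in both directions relative to DMSO. Parallel cultures received SRB staining (560 nm) for overt cytotoxicity.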
# [10] = BSK_3C_Vis: BioMAP Diversity Plus: 3C Assay for Morphology Visualization (AID 2283025); settings: primary human endothelial cells (HUVEC);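 note: fitted both ways so gain or loss versus DMSO counts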;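 for AC50: light microscopy image of cell morphology used as background control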
# Summary of the method: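 Light-microscopy morphology readout, 24 h exposure, human primary umbilical vein endothelium; analysed relative to DMSO with bidirectional fitting.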
# Chain of human Vitamin D Receptor (VDR), VDR (gene 7421) (P11473 whole entry, looked up, the tested form may be a part): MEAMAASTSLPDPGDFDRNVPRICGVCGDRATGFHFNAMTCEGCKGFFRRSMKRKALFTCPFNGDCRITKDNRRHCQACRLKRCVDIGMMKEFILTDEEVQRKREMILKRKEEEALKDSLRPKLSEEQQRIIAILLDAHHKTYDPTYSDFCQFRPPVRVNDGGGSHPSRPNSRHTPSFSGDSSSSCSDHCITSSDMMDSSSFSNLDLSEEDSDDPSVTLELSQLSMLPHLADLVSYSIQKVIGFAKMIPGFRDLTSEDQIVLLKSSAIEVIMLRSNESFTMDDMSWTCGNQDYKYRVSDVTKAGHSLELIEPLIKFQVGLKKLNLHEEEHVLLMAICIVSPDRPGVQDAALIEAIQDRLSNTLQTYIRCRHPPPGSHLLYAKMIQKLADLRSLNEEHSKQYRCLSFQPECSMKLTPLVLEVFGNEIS
Structure (SMILES),outcome [1],outcome [2],outcome [3],outcome [4],outcome [5],outcome [6],outcome [7],outcome [8],outcome [9],AC50 [2],AC50 [3],AC50 [10],AC50 [4],AC50 [5],AC50 [8],AC50 [9],outcome [10],AC50 [6]
CC(=O)OCCC(C)CC(C)(C)C (centres undefined),inactive,inactive,inactive,inactive,inactive,inactive,inactive,inactive,inactive,,,,,,,,,
BrC1CCC(Br)C(Br)CCC(Br)C(Br)CCC1Br (centres undefined),inactive,,,,,inactive,inactive,,,4.73 µM (active),1.16 µM (active),8.03 µM (active),2.57 µM (active),4.73 µM (active),4.6 µM (active),2.62 µM (active),,
CCCCCCCCC=O,inactive,inactive,inactive,inactive,inactive,inactive,inactive,inactive,inactive,,,,,,,,inactive,
CC(=O)O[C@]1(C(C)=O)CC[C@H]2[C@@H]3C[C@H](C)C4=CC(=O)CC[C@]4(C)[C@H]3CC[C@@]21C,,inactive,,inactive,inactive,inactive,inactive,inactive,inactive,,5.07 µM (active),,,,,,inactive,
Cc1cc(C2(c3cc(C)c(O)cc3C)OS(=O)(=O)c3ccccc32)c(C)cc1O,,inactive,inactive,inactive,inactive,inactive,inactive,inactive,inactive,,,,,,,,,
N#Cc1ccc(CC(=NNC(=O)Nc2ccc(OC(F)(F)F)cc2)c2cccc(C(F)(F)F)c2)cc1,,inactive,inactive,inactive,inactive,inactive,inactive,inactive,inactive,,,,,,,,inactive,
CC(C)Oc1ccccc1O,,inactive,inactive,inactive,inactive,inactive,inactive,inactive,inactive,,,,,,,,inactive,
C=C[Si](OCC)(OCC)OCC,inactive,inactive,inactive,inactive,inactive,inactive,inactive,inactive,inactive,,,,,,,,inactive,
O=P(c1ccccc1)(c1ccccc1)c1ccccc1,,inactive,inactive,inactive,inactive,inactive,inactive,inactive,inactive,,,,,,,,inactive,
c1ccc2c(c1)c1cccc3ccc4cccc2c4c31,,inactive,inactive,inactive,inactive,inactive,inactive,inactive,inactive,,,,,,,,inactive,
C#C[C@]1(O)CC[C@H]2[C@@H]3CCC4=Cc5oncc5C[C@]4(C)[C@H]3CC[C@@]21C,,,inactive,,,inactive,inactive,,inactive,3.97 µM (active),,37.5 µM (active),35.2 µM (active),7.33 µM (active),3.97 µM (active),,,
C[C@H]1C[C@@H]2[C@H]([C@@H](O)C[C@@]3(C)[C@H]2CC[C@]3(O)C(=O)CO)[C@@]2(C)C=CC(=O)C=C12,,inactive,inactive,inactive,inactive,inactive,inactive,inactive,inactive,,,,,,,,,
CC(C)(COC(=O)c1ccccc1)COC(=O)c1ccccc1,,,inactive,,,inactive,inactive,inactive,,26.8 µM (active),,38.9 µM (active),31.7 µM (active),23.2 µM (active),,28.4 µM (active),,
Cc1ccc2n[nH]nc2c1,,inactive,inactive,inactive,inactive,inactive,inactive,inactive,inactive,,,,,,,,inactive,
OC[C@H]1O[C@H](O[C@]2(CCl)O[C@H](CCl)[C@@H](O)[C@@H]2O)[C@H](O)[C@@H](O)[C@H]1Cl,inactive,inactive,inactive,inactive,inactive,inactive,inactive,inactive,inactive,,,,,,,,,
CCC(=O)OCc1ccccc1,inactive,inactive,inactive,inactive,inactive,inactive,inactive,inactive,inactive,,,,,,,,,
C=CCOC(=O)CCC1CCCCC1,inactive,inactive,inactive,inactive,inactive,inactive,inactive,inactive,inactive,,,,,,,,,
OC1OC[C@@H](O)[C@H](O)[C@H]1O (some centres undefined),,inactive,inactive,inactive,inactive,inactive,inactive,inactive,inactive,,,,,,,,,
CCCCC/C=C/C=C/C=O,,,inactive,,,,inactive,,,31.1 µM (active),,37.4 µM (active),27.1 µM (active),30.5 µM (active),35.6 µM (active),20 µM (active),,30.3 µM (active)
C=C(C)C(=O)O[C@H]1C[C@@H]2CC[C@@]1(C)C2(C)C,inactive,,,,,,inactive,,,13.8 µM (active),20 µM (active),12.5 µM (active),11.3 µM (active),10.9 µM (active),9.5 µM (active),5.29 µM (active),,34.7 µM (active)
CC(=O)[C@H]1CC[C@H]2[C@@H]3CC=C4C[C@@H](O)CC[C@]4(C)[C@H]3CC[C@]12C,,,inactive,inactive,inactive,inactive,inactive,inactive,inactive,11.1 µM (active) and 7.02 µM (active),,,,,,,,
